# Measurements as given in PubChem BioAssay (NCATS).
# Values joined by “and” are separate entries in the source; they are usually repeats but may differ in a detail not shown here. Identical values can stand only once. Inconclusive results are not listed. Where a call stands in place of a potency, no number is given. Unmarked numbers belong to inactive results. Active and inactive are the calls of the source. Unless noted, calls come from the whole dose curve; as a rule, active = well fitted curve in the direction sought with a large enough effect in the repeat runs; inconclusive = weak or mixed curves; inactive = no such curve, though single readings can be large; an effect the other way counts as inactive or inconclusive. Where a SMILES comes first, the peptide text is derived from it. [ ]: non-standard residue; d: D form. pGlu = O=C1CC[C@@H](C(=O)O)N1
# Legend:
# [1] = target: Cytochrome P450 2D6 (Homo sapiens) (UniProt P10635); experiment: Cytochrome P450 family 2 subfamily D member 6 (CYP2D6) small molecule antagonists: luciferase biochemical (cell-free) qHTS assay (AID 1645840); note: nearly all actives have a fitted effect of over 55% in size; note: potency is the fitted concentration of half-maximal effect; for activity change, negative = inhibition: series mostly up to about 57 µM
# Method in brief: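 P450-Glo luminescent screen: recombinant CYP2D6 enzyme–proluciferin substrate mix preincubated with compound 10 min at room temperature, then NADPH regeneration added for 1 h at room temperature. Detection reagent added for 20 min; luciferin light read as relative luminescence units.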
# [2] = target: Cytochrome P450 2C9 (Homo sapiens) (UniProt P11712); experiment: Cytochrome P450 family 2 subfamily C member 9 (CYP2C9) small molecule antagonists: luciferase biochemical (cell-free) qHTS assay (AID 1645842); note: nearly all actives have a fitted effect of over 55% in size; note: potency is the fitted concentration of half-maximal effect; for activity change, negative = inhibition: series mostly up to about 57 µM
# Method in brief: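 Luminescence, after 20 min with luciferin detection reagent, reflected CYP2C9 turnover during a 1 h NADPH-driven reaction at 37C. Enzyme-substrate mix contained 0.4% bovine serum albumin and was preincubated with compound 10 min at room temperature.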
# [3] = Primary qHTS for inhibitors of nuclear receptor binding SET domain protein 2 (NSD2) in an isogenic RCH-ACV NSD2 p.E1099K mutant (9B) (AID 1645876; active = well fitted curve in the direction sought with a large enough effect; an effect the other way counts as inactive or inconclusive; note: nearly all actives have a fitted effect of over 70% in size; note: potency is the fitted concentration of half-maximal effect)
# [4] = Primary qHTS for inhibitors of nuclear receptor binding SET domain protein 2 (NSD2) in an RCH-ACV wild type WT cells (2C) (AID 1645877; active = well fitted curve in the direction sought with a large enough effect; an effect the other way counts as inactive or inconclusive; note: nearly all actives have a fitted effect of over 70% in size; note: potency is the fitted concentration of half-maximal effect)
# [5] = target: Rap guanine nucleotide exchange factor 3 (Homo sapiens) (UniProt O95398); experiment: Confirmatory qHTS for antagonist of cAMP-regulated guanine nucleotide exchange factor 3 (EPAC1) (AID 1645880; active = well fitted curve in the direction sought with a large enough effect; an effect the other way counts as inactive or inconclusive; note: nearly all actives have a fitted effect of over 55% in size)
# Method in brief: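 Nucleotide exchange uses 100 nM EPAC1, 250 nM RAP1B-BODIPY-GDP and 50 uM GDP, with compounds in a concentration-titration series. After 5 min at room temperature, fluorescence (480 nm ex/540 nm em) is read every 5 min for 30 min. Data are normalized to control ATA and DMSO.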
# [6] = target: Rap guanine nucleotide exchange factor 3 (Homo sapiens) (UniProt O95398); experiment: Confirmatory qHTS for agonist of cAMP-regulated guanine nucleotide exchange factor 3 (EPAC1) (AID 1645881; active = well fitted curve in the direction sought with a large enough effect; an effect the other way counts as inactive or inconclusive;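 note: EPAC1 catalysed release of BODIPY-GDP from Rap1B seen as fluorescence loss; nearly all actives have a fitted effect of over 75% in size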)
# Sequence of Cytochrome P450 2D6 (Homo sapiens) (P10635 whole entry, looked up): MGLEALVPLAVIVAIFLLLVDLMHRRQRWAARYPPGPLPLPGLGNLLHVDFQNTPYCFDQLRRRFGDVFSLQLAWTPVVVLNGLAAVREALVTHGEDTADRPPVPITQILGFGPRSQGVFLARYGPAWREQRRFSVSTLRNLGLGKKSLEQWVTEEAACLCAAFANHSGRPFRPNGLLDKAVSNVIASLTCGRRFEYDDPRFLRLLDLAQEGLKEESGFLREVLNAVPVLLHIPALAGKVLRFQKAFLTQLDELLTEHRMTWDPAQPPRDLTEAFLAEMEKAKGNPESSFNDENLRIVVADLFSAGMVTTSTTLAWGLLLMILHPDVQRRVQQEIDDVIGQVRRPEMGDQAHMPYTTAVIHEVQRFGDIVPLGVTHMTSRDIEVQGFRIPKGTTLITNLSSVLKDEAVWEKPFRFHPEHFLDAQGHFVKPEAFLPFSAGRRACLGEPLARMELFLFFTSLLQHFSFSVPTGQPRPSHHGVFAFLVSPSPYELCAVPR
# Sequence of Cytochrome P450 2C9 (Homo sapiens) (P11712 whole entry, looked up): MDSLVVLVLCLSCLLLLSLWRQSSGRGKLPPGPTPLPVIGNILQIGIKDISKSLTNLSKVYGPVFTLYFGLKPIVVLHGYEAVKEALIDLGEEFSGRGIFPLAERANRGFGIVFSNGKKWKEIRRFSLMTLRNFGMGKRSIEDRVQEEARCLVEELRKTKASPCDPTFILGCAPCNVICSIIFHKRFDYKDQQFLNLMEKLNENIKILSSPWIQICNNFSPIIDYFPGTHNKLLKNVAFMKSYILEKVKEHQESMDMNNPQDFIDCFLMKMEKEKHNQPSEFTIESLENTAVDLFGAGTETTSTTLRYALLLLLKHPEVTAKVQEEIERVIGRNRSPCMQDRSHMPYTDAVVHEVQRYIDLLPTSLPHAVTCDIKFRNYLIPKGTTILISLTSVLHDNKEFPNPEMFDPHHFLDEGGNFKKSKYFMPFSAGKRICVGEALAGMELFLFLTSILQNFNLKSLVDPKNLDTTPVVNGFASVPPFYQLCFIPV
# Sequence of Rap guanine nucleotide exchange factor 3 (Homo sapiens) (O95398 whole entry, looked up): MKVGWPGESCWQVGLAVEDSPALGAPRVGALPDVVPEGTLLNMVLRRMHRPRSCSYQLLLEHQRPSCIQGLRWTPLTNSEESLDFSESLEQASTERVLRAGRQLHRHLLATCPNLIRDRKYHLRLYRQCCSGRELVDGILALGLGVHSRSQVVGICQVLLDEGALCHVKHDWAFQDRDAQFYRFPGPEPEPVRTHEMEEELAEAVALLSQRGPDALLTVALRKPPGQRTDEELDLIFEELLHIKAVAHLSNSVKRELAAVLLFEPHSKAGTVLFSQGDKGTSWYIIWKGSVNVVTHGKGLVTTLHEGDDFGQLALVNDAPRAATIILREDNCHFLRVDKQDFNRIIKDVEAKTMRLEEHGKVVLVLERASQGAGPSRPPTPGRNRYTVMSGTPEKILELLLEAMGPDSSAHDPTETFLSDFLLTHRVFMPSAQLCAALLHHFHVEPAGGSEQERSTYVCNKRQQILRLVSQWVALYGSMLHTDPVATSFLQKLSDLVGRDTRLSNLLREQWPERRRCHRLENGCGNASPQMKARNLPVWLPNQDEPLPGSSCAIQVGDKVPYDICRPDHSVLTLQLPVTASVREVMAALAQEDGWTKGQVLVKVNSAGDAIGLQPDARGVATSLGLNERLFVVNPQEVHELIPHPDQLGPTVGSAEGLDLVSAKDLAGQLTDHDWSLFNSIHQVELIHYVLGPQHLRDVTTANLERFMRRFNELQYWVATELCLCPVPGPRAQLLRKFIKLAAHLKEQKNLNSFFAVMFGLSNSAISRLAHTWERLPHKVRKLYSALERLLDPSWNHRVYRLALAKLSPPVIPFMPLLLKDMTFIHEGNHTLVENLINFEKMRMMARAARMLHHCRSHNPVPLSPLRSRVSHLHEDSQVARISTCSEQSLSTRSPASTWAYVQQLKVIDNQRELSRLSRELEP
smiles,measurement,setting,value
C1=CC2C3C=CC(C3)C2C1 (configuration not stated),Potency,[1],inactive
same,Potency,[2],inactive
same,Potency,[3],inactive
same,Potency,[4],inactive
CN1CCC(Nc2ncc3ncnc(Nc4ccc(F)c(Cl)c4)c3n2)CC1,Potency,[1],15.5 µM (active)
same,Potency,[2],inactive
same,Potency,[3],15 µM (active)
same,Potency,[4],11.9 µM (active)
N#C/C(=C1/SC[C@@H](c2ccc(Cl)cc2Cl)S1)n1ccnc1,Potency,[1],0.0871 µM (active)
same,Potency,[2],0.436 µM (active)
same,Potency,[3],13.3 µM (active)
same,Potency,[4],11.9 µM (active)
O=C1CC[C@H](C(=O)N2CCCCC2)N1,Potency,[1],inactive
same,Potency,[2],inactive
same,Potency,[3],inactive
same,Potency,[4],inactive
O=C1CC(c2ccc(Cl)cc2)CC(=O)N1,Potency,[1],inactive
same,Potency,[2],inactive
same,Potency,[3],inactive
same,Potency,[4],inactive
CCOc1c(N2CCOCC2)cnn(C)c1=O,Potency,[1],inactive
same,Potency,[2],inactive
same,Potency,[3],inactive
same,Potency,[4],inactive
CN1CC[C@H](c2c(O)cc(O)c3c(=O)cc(-c4ccccc4Cl)oc23)[C@H](O)C1,Potency,[1],12.3 µM (active)
same,Potency,[2],inactive
same,Potency,[3],0.0211 µM (active)
same,Potency,[4],0.0106 µM (active)
C[C@H](CN1CCCC1)C(=O)c1ccc(C(F)(F)F)cc1,Potency,[1],2.19 µM (active)
same,Potency,[2],inactive
same,Potency,[3],11.9 µM (active)
same,Potency,[4],6.68 µM (active)
C[N+]1(CC2COC(c3ccccc3)(c3ccccc3)O2)CCCCC1 (configuration not stated),Potency,[1],1.51 µM (active)
same,Potency,[2],inactive
same,Potency,[4],2.59 µM (active)
CCNC(=O)[C@@H]1CCCN1C(=O)[C@H](CCCN=C(N)N)NC(=O)[C@H](CC(C)C)NC(=O)CNC(=O)[C@H](Cc1ccc(O)cc1)NC(=O)[C@H](CO)NC(=O)[C@H](Cc1c[nH]c2ccccc12)NC(=O)[C@H](Cc1cnc[nH]1)NC(=O)[C@@H]1CCC(=O)N1 ([pGlu]HWSYGLRP-NHEt),Potency,[1],inactive
same,Potency,[2],inactive
same,Potency,[4],inactive
CCN(CC)CCN,Potency,[1],inactive
same,Potency,[2],inactive
same,Potency,[3],inactive
same,Potency,[4],inactive
O=C1NC(c2ccccc2)(c2ccccc2)C(=O)N1COP(=O)(O)O,Potency,[1],inactive
same,Potency,[2],inactive
same,Potency,[3],inactive
same,Potency,[4],inactive
CCN(CC)CC(=O)OCC(=O)[C@@]1(O)CC[C@H]2[C@@H]3CCC4=CC(=O)CC[C@]4(C)[C@H]3[C@@H](O)C[C@@]21C,Potency,[1],inactive
same,Potency,[2],inactive
same,Potency,[4],0.0944 µM (active)
CC(C)(Oc1ccc(Cl)cc1)C(=O)OCCCOC(=O)C(C)(C)Oc1ccc(Cl)cc1,Potency,[1],inactive
same,Potency,[2],7.76 µM (active)
same,Potency,[3],inactive
same,Potency,[4],inactive
CC1(C)O[C@@H]2C[C@H]3[C@@H]4C[C@H](F)C5=CC(=O)C=C[C@]5(C)[C@@]4(F)[C@@H](O)C[C@]3(C)[C@]2(C(=O)CO)O1,Potency,[1],inactive
same,Potency,[2],inactive
same,Potency,[4],0.8 nM (active) and 5.9 nM (active)
Nc1cccc2c(N)cccc12,Potency,[1],2.99 µM (active)
same,Potency,[2],18.9 µM (active)
same,Potency,[3],24.3 µM (active)
same,Potency,[4],3.86 µM (active)
same,Potency,[5],inactive
same,Potency,[6],inactive
Oc1ccc(CCNCCCCCCNCCc2ccccc2)cc1O,Potency,[1],24.5 µM (active)
same,Potency,[2],inactive
same,Potency,[4],16.8 µM (active)
C[N+](C)(CCOc1ccccc1)Cc1cccs1,Potency,[1],0.123 µM (active)
same,Potency,[2],inactive
same,Potency,[4],26.6 µM (active)
Brc1ccccc1-c1ccccc1,Potency,[1],inactive
same,Potency,[2],inactive
same,Potency,[3],inactive
same,Potency,[4],inactive
CCOc1ncc(F)c(=O)[nH]1,Potency,[1],inactive
same,Potency,[2],inactive
same,Potency,[3],inactive
same,Potency,[4],inactive
Fc1ccc(C(c2ccc(F)cc2)N2CCNCC2)cc1,Potency,[1],7.76 µM (active)
same,Potency,[2],inactive
same,Potency,[3],inactive
same,Potency,[4],inactive
CN(C)CCOC(c1ccccc1)c1ccc(Br)cc1 (configuration not stated),Potency,[1],0.275 µM (active)
same,Potency,[2],inactive
same,Potency,[4],23.7 µM (active)
CC(C)C(=O)OCc1cccc(OC(=O)[C@@H]2N3C(=O)[C@@H](NC(=O)Cc4ccccc4)[C@H]3SC2(C)C)c1,Potency,[1],inactive
same,Potency,[2],24.5 µM (active)
same,Potency,[3],inactive
same,Potency,[4],inactive
CCN1CCCC1CN (configuration not stated),Potency,[1],inactive
same,Potency,[2],inactive
same,Potency,[3],inactive
same,Potency,[4],inactive
COc1cc2c(cc1OC)C(=O)CC2,Potency,[1],inactive
same,Potency,[2],inactive
same,Potency,[4],inactive
CCCC(CCC)(C(=O)OCC)C(=O)OCC,Potency,[1],inactive
same,Potency,[2],inactive
same,Potency,[3],inactive
same,Potency,[4],inactive
CN1CCCN(C(c2ccccc2)c2ccc(Cl)cc2)CC1 (configuration not stated),Potency,[1],0.0776 µM (active)
same,Potency,[2],inactive
same,Potency,[4],16.8 µM (active)
Cc1ncc(CO)c(CO)c1O,Potency,[1],inactive
same,Potency,[2],inactive
same,Potency,[3],inactive
same,Potency,[4],inactive
CN(C)CCN1CCN(c2cccc(Cl)c2)C1=O,Potency,[1],15.5 µM (active)
same,Potency,[2],inactive
same,Potency,[3],inactive
same,Potency,[4],inactive
Cc1cc(O)c(C)c(C)c1O,Potency,[1],inactive
same,Potency,[2],inactive
same,Potency,[3],inactive
same,Potency,[4],inactive
CC(=O)OCC(=O)[C@@]1(O)[C@H](OC(C)=O)C[C@H]2[C@@H]3CCC4=CC(=O)C=C[C@]4(C)[C@@]3(F)[C@@H](O)C[C@@]21C,Potency,[1],inactive
same,Potency,[2],inactive
same,Potency,[4],0.0596 µM (active)
Cn1cc(S(C)=O)c(=O)c2ccc(F)cc21 (configuration not stated),Potency,[1],inactive
same,Potency,[2],inactive
same,Potency,[3],inactive
same,Potency,[4],inactive
CCCCOC(=O)CCCCCCCCC(=O)OCCCC,Potency,[1],inactive
same,Potency,[2],19 µM (active)
same,Potency,[3],inactive
same,Potency,[4],inactive
CCCCCCCCCCCCCC[N+](C)(C)C,Potency,[1],3.09 µM (active)
same,Potency,[2],inactive
same,Potency,[3],0.237 µM (active)
same,Potency,[4],0.266 µM (active)
CC1CN(c2cc3c(cc2F)c(=O)c(C(=O)O)cn3-c2ccc(F)cc2F)CCN1 (configuration not stated),"activity change, negative = inhibition",[1],-0.861% [at 4.83 µM]
same,"activity change, negative = inhibition",[2],17.6% [at 4.83 µM]
same,"activity change, negative = viability loss",[3],4.46% [at 4.96 µM]
same,"activity change, negative = cell killing",[4],-0.258% [at 4.96 µM]
